Measured values taken from PubChem BioAssay AID488896 (Broad Institute, 2010).
The whole screen tested about 320,000 compounds, of which about 3,100 (0.97%) were called active.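 Rule for the calls: active = mean replicate inhibition of at least 70% and a set share of replicates each scoring 70 or more; inconclusive = meets just one of the two criteria; inactive = fails both criteria.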 The list comes from a sample in which actives are over-represented; it also holds similar structures and randomly drawn compounds.

These molecules were tested against Scavenger receptor class B member 1 (Mus musculus) (UniProt Q61009) (assay: mouse SR-BI DiI-HDL uptake blockers – ldlA[mSR-BI] cells, fluorescence, single point, primary screen (AID 488896;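 note: 0% = median of neutral control wells and 100% = median of positive control wells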)). Conditions: ldlA[mSR-BI] CHO cells, 3 h, at 12.5 µM, stronger effect = higher value.
Sequence of Scavenger receptor class B member 1 (Mus musculus) (Q61009 whole entry, looked up): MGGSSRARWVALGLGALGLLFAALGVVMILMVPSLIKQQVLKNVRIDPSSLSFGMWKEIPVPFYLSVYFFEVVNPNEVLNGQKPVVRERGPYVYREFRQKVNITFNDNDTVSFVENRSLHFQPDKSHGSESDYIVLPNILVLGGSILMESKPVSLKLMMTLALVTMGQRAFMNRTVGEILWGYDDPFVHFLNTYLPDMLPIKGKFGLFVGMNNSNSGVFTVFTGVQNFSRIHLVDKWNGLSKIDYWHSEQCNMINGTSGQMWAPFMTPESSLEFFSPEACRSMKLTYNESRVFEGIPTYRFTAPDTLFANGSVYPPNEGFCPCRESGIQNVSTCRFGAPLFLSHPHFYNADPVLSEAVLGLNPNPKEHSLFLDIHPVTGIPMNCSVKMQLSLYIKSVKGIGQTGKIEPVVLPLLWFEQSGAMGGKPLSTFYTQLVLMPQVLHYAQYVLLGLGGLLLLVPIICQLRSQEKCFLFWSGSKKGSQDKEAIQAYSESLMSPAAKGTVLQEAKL
For `COC(=O)CC(CC(=O)OC)n1cccc1`, the inhibition was -7.62% (inactive). With `COc1ccc(S(=O)(=O)N2CCC(C(=O)OCC(=O)c3ccccc3)CC2)cc1[N+](=O)[O-]` the inhibition was -14.3% (inactive). `Cc1ccc(Nc2c(O)nc[nH]c2=O)cc1C` was tested, and the inhibition was 4.84% (inactive). In the case of `Cc1ccc2c(O)c(Cc3ccccc3)c(=O)[nH]c2n1`, the inhibition is reported as 7.66% (inactive). With `COc1ccccc1NC(=O)c1ccc(C)s1` the inhibition was 18% (inactive). `Cc1cccc(NC(=O)Nc2ccc(OCc3ccccc3)cc2)n1` was tested, and the inhibition was 17.6% (inactive). With `O=C(Nc1cccc(NC(=O)N2CCN(c3ccccc3)CC2)c1)N1CCN(c2ccccc2)CC1` the inhibition was 86% (active). For `COc1ccc(NC(=O)c2cc3nc(-c4ccccc4)cc(C)n3n2)cc1OC`, the inhibition was -10.7% (inactive). For `CC(C)OCCCNC(=O)c1ccc(C2SCC(=O)N2Cc2ccco2)cc1` (stereo not given), the inhibition was 75.6% (active). `C[C@@H]1ON(C)[C@H]2C[C@H]3c4cc(N5CCN(C)CC5)ccc4CCN3C(=O)[C@@H]12` was tested, and the inhibition was -19.4% (inactive). With `CCC1CCCCN1C(=S)Nc1ccc(C(C)=O)cc1` (stereo not given) the inhibition was -13.3% (inactive). `CCOC(=O)C/C(C)=N\Nc1ccc([N+](=O)[O-])cc1[N+](=O)[O-]` was tested, and the inhibition was -9.86% (inactive). In the case of `COc1cc(/C=C/c2ccc(/C=C/c3cc(OC)c(OC)c(OC)c3)cc2)cc(OC)c1OC`, the inhibition is reported as 51.2% (inactive). `CC(=O)c1ccc(NC(=O)Nc2ccc([N+](=O)[O-])cc2C)cc1` was tested, and the inhibition was 26.8% (inactive). In the case of `NNC(=O)c1ccc(Cl)cc1Cl`, the inhibition is reported as -14.8% (inactive). With `CC(C)(C)C(=O)Nc1ccc(C(=O)N/N=C/c2ccccc2OC(=O)c2ccc(Cl)cc2Cl)cc1` the inhibition was 94.1% (active). In the case of `C(=N\Nc1ccc2ccccc2n1)/c1ccc2c(c1)OCO2`, the inhibition is reported as 7.43% (inactive). For `Cc1cc(C)cc(NC(=O)NC2CCN(CC(=O)Nc3cccc(Cl)c3C)CC2)c1`, the inhibition was 74.4% (active). With `NC(=O)C1(N2CCCCC2)CCN(C(=S)Nc2ccc(Cl)cc2)CC1` the inhibition was -24.6% (inactive). For `N#CC1=C(N)Oc2cc(N)ccc2C1c1ccccc1` (stereo not given), the inhibition was -23.9% (inactive). In the case of `COc1ccccc1C(=O)c1ccccc1C(=O)c1ccccc1`, the inhibition is reported as 6.29% (inactive). In the case of `COc1ccc(-c2nn(-c3ccccc3)cc2/C=N/Nc2ccccn2)cc1OC`, the inhibition is reported as 50.1% (inactive). In the case of `Cc1cccc(S(=O)(=O)CC(=O)Nc2nc(-c3ccccc3)cs2)c1`, the inhibition is reported as -18% (inactive). For `COc1ccc(-c2cc(C(=O)Nc3ccccc3O)c3ccccc3n2)cc1`, the inhibition was 41.1% (inactive). `O=C(NCCCN1CCOCC1)c1ccc(N2CCCC2)c([N+](=O)[O-])c1` was tested, and the inhibition was -14.3% (inactive). For `CC1(C)Cc2cccc(OCC(=O)NCc3ccccc3)c2O1`, the inhibition was 3.02% (inactive). For `COc1ccc(C(=O)Cn2nnc(-c3ccc(N4CCOCC4)cc3)n2)cc1OC`, the inhibition was 33% (inactive). For `CN(C)c1ccc(Nc2c3c4c(cccc4n(C)c2=O)C(=O)c2ccccc2-3)cc1`, the inhibition was 99.9% (active). `O=C(CCCCCCCC(=O)N1CCCCC1)N1CCCCC1` was tested, and the inhibition was -7.35% (inactive). `COc1cccc2oc(CCc3ccccc3)cc(=O)c12` was tested, and the inhibition was -4.54% (inactive). In the case of `O=C1c2ccccc2C(=O)C1C(=O)C1CC1`, the inhibition is reported as -19.4% (inactive). For `Cc1c[n+]([O-])ccc1[N+](=O)[O-]`, the inhibition was 4.11% (inactive). For `COc1ccc(CCN(C(=O)COc2ccccc2)c2nc(-c3ccccc3)cs2)cc1OC`, the inhibition was 24.1% (inactive). With `Cc1ccc(SCc2c(C(=O)N/N=C/c3cccnc3)nnn2-c2nonc2N)cc1` the inhibition was -5.04% (inactive). For `Cc1cccc(CC2(O)C(=O)Nc3ccccc32)n1` (stereo not given), the inhibition was -13% (inactive). With `C/C(=N/NC(=O)c1ccc(NC(=O)c2ccc(F)cc2)cc1)c1ccccc1` the inhibition was 88.8% (active). With `Cc1ccc(OC(=O)CCC(=O)Nc2ccc(Br)cc2)cc1` the inhibition was -15.2% (inactive). With `N#C/C(=C\C1=C(N2CCOCC2)C(=C\c2ccccc2)/CC1)C(=O)Nc1ccccc1F` the inhibition was 83.9% (active). In the case of `Cc1cc2c(cc1C)NC1(C[C@H]3CCC(=O)N4CC[C@@H](C1)[C@@H]34)C(=NC(C)(C)CC(C)(C)C)N2` (stereo not given in full), the inhibition is reported as -27.8% (inactive). `O=C(NNC(=O)c1cc(S(=O)(=O)N2CCCCC2)ccc1Cl)c1ccccc1O` was tested, and the inhibition was 108% (active). For `COc1ccc(-n2c(SCC(=O)NCc3cccs3)nnc2-c2ccoc2C)cc1`, the inhibition was -3.66% (inactive). For `COc1ccccc1C(=O)NC(=S)Nc1ccccc1N1CCCCC1`, the inhibition was 49.6% (inactive). For `CCCC(=O)Nc1ccc(Cl)c(NC(=O)c2ccc(Br)o2)c1`, the inhibition was 70.8% (active). With `O=C(NN=C1CCC(=NNC(=O)c2cccnc2)CC1)c1cccnc1` the inhibition was -14% (inactive). For `O=c1[nH]c(=S)[nH]c(O)c1/C=C1\C=Nc2ccccc21`, the inhibition was -12.1% (inactive). With `Cc1ccc(-n2c(SCC(=O)Nc3ncc(Cl)cc3Cl)nc3ccccc32)cc1` the inhibition was 78.1% (active). With `COCCNC(=S)N/N=C/c1c(C)[nH]c2ccccc12` the inhibition was 2.4% (inactive). `O=C(O)c1ccc(NN=CC2=C(N3CCOCC3)/C(=C/c3ccccc3)CC2)cc1` was tested, and the inhibition was -13% (inactive). For `COc1ccc(-c2nc3c(s2)CCc2onc(-c4ccc(Br)cc4)c2-3)cc1`, the inhibition was 58.7% (inactive). With `S=C(Nc1ccccc1)Nc1ccc2ccccc2c1` the inhibition was 9.12% (inactive). With `CCOC(=O)c1ccc(NC(=S)N2CCCC2)cc1` the inhibition was -10.4% (inactive). In the case of `O=C(COc1ccc(/C=N/NC(=O)c2ccc(O)cc2)cc1)Nc1ccc([N+](=O)[O-])cc1`, the inhibition is reported as 24.6% (inactive). `NC(=O)C1(N2CCCC2)CCN(Cc2ccccc2)CC1` was tested, and the inhibition was -9.32% (inactive). For `CCOc1cc(C(=O)N(Cc2ccccc2)c2ccc(C)cc2)ccc1OCC(=O)N1CCOCC1`, the inhibition was 5.71% (inactive). For `CCc1nnc(NC(=O)c2cc(S(=O)(=O)N3CCN(CC)CC3)ccc2Cl)s1`, the inhibition was -25.4% (inactive).
